Compound activity deposited in PubChem BioAssay by National Center for Advancing Translational Sciences (NCATS).
ALDH1A1 block: inhibitors of human aldehyde dehydrogenase 1A1. P00352. Purified ALDH1A1, NADH fluorescence, propionaldehyde substrate. Potency, µM (series often up to 75.3 µM), hits mostly inhibitors. actives 7.3% (n = 220,000)
LMNA splice mod: modulators of lamin A splicing; AID 1487; HeLa LMNA splicing GFP/RFP minigene ratio, 48 h; actives 0.01% (n = 200,000); Potency, µM (top dose mostly 46.1 µM), usual class: inhibitors; active = well fitted inhibition curve with a large enough effect in the signal ratio, with a control signal flat, not every such curve was filed as active; inconclusive = small, poorly fitted or top-dose-only effect, or effect the other way, or a change in a side signal; the % refers to the signal ratio
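S3 HeLa stable clones carrying a lamin A-EGFP splicing minigene plus DsRed2 were seeded at 600 cells/well in Opti-MEM with 2% FBS, pin-dosed and incubated 48 h at 37°C. Acumen cytometry (488 nm) gave the GFP/RFP total-intensity ratio.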
PNC assembly inh: blocks assembly of the perinucleolar compartment. PC3M PTB-GFP, PNC prevalence imaging, 16 h; active compounds read low. activity change (PNC), negative = inhibition, % at 10 µM. actives 3.1% (n = 140,000). AID 2417;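 active = readout at or below -70, meaning at least 70% loss of cells showing the perinucleolar compartment, a nuclear body marking cancer cells; inconclusive = readout between -30 and a set limit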
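PC3M cells stably expressing PTB-GFP, 750–1000 cells/well, treated 16 h at 37 °C with compound (23 nl of library stock), in duplicate. After paraformaldehyde fixation and Hoechst stain, imaged at 20x; PNC prevalence scored by image analysis.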
HPGD block: inhibitors of human 15-hydroxyprostaglandin dehydrogenase (HPGD); Potency, µM, most hits filed as inhibitors; purified HPGD, NADH fluorescence kinetic, PGE2 substrate; AID 894; P15428; actives 4.3% (n = 150,000)
Target sequence (P15428 whole entry, looked up): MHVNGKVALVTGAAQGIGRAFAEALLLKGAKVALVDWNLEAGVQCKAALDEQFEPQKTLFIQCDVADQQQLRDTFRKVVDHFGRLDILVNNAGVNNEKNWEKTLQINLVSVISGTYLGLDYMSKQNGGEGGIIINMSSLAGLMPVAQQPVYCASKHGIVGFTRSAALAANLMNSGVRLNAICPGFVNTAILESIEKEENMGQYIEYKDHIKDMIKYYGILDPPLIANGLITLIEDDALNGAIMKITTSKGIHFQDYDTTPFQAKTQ
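20 nM HPGD preincubated 15 min at room temperature with compound in 50 mM Tris-HCl pH 8, 0.01% Tween 20. Started with 1 mM NAD+ and 30 uM prostaglandin E2; NADH fluorescence (360/450 nm) read 5 times over 30-s intervals, last minus first.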
12-hLO inh: blocks human 12-lipoxygenase activity | P18054 | purified 12-hLO, xylenol orange hydroperoxide absorbance | Potency, µM (doses to about 57.1 µM), usual class: inhibitors | actives 0.12% (n = 150,000); active = well fitted inhibition curve with a large enough effect; inconclusive = small, poorly fitted or top-dose-only effect; note: nearly all actives have a fitted effect of over 55% in size
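Xylenol orange chromogenic assay: hydroperoxide from 12hLO oxidises Fe(II), giving red-shifted Fe(III)-XO absorbance. Conditions: 150 nM enzyme, 40 uM arachidonic acid, 25 mM Hepes pH 7.0, 0.01% Triton X-100, 30 min, room temperature.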
Large screens that a line does not name were inactive. Only some compounds are listed: those with a hit (about 10% of all), similar ones and a draw of the others. Unless noted, calls come from the whole dose curve; as a rule, active = well fitted inhibition curve with a large enough effect (not every such curve was filed as active); inconclusive = small, poorly fitted or top-dose-only effect, or another doubt; inactive = no such curve, though single readings can be large or run the other way.

O=C(Nc1nnc(SCC(=O)N2CCOCC2)s1)c1ccccc1Cl	ALDH1A1 block 22.4µM, HPGD block inconclusive
Cn1nnnc1SCC(=O)N1c2ccccc2CCc2ccccc21	PNC assembly inh inconclusive
O=c1ccc2ccc(O)c(O)c2o1	ALDH1A1 block inconclusive, LMNA splice mod inconclusive, HPGD block inconclusive (no result: PNC assembly inh)
O=C(O)Cc1[nH]cnc1C(=O)O	none (no result: LMNA splice mod, PNC assembly inh)
COc1ccc(NC(=O)N2CCc3nc(-c4ccccc4)c4c(c3C2)CO[C@@H](C)C4)cc1	none (no result: PNC assembly inh)
Cc1ccc(CCNC(=O)CCSCc2ccccc2Cl)cc1	none (no result: ALDH1A1 block, PNC assembly inh, HPGD block, 12-hLO inh)
Fc1ccc(NC(=S)NNc2ncc(C(F)(F)F)cc2Cl)c(F)c1	ALDH1A1 block 4.47µM, LMNA splice mod inconclusive (no result: PNC assembly inh, HPGD block, 12-hLO inh)
CSCCC(NS(=O)(=O)c1ccccc1F)C(=O)OCc1ccccc1Cl (configuration not stated)	ALDH1A1 block 16µM, LMNA splice mod inconclusive
Cn1cccc1C(=O)N1CCC[C@@]2(CCN(C(=O)Nc3cccc(C#N)c3)C2)C1	none (no result: LMNA splice mod, PNC assembly inh)
Cc1cc(N2CCCCC2)ccc1[N+](=O)[O-]	HPGD block 22µM
c1cnc(N2CC[N+]3(CCCC3)CC2)nc1	none
NC(=O)c1c(NC(=O)CSc2nnc(-c3ccco3)n2-c2ccccc2)sc2c1CCC2	ALDH1A1 block inconclusive, LMNA splice mod inconclusive, HPGD block 28µM
COc1ccc(NC(=O)CN2CCN(S(=O)(=O)c3ccc(Cl)cc3)CC2)cc1Cl	none
CC(C)=CCC/C(C)=C\COc1c2ccoc2cc2oc(=O)ccc12	ALDH1A1 block inconclusive, HPGD block inconclusive (no result: LMNA splice mod, PNC assembly inh)
COC(=O)C1=C(C)NC(=O)C1(NC(=O)c1ccc(Cl)cc1)C(F)(F)F (configuration not stated)	none (no result: ALDH1A1 block, PNC assembly inh, HPGD block, 12-hLO inh)
CCc1nnc(NS(=O)(=O)c2ccc(NC(=S)NC(=O)/C=C/c3ccc(OC)cc3)cc2)s1	ALDH1A1 block 2.5µM, LMNA splice mod inconclusive, HPGD block inconclusive
CCOC(=O)/C(C#N)=C1/C(=O)N(Cc2ccccc2)c2ccccc21	ALDH1A1 block 0.112µM (no result: LMNA splice mod, PNC assembly inh, HPGD block, 12-hLO inh)
CCC(C)c1ccc(NC(=O)c2cccs2)cc1 (configuration not stated)	none
CCC(C)(C(=O)NC1CCCC1)N(Cc1cccs1)C(=O)Cc1cccs1 (configuration not stated)	none
O=C(CSc1ncnc2sc3c(c12)CCCC3)c1ccco1	ALDH1A1 block 22µM, LMNA splice mod inconclusive, PNC assembly inh inconclusive, HPGD block inconclusive
CC1CCCN(c2nc3c(c(=O)n(C)c(=O)n3C)n2Cc2ccccc2)C1 (configuration not stated)	ALDH1A1 block 1.78µM, LMNA splice mod inconclusive
O=C(Cn1cnc2c(nc3n2CCCCC3)c1=O)Nc1ccc(F)c(Cl)c1	none (no result: ALDH1A1 block, PNC assembly inh, HPGD block, 12-hLO inh)
Cc1ccc(C(=O)N2CCN(c3cc(=O)[nH]nc3-c3ccccc3)CC2)cc1	ALDH1A1 block 16µM
O=C(Nc1nnc(SCc2ccc(F)cc2)s1)c1ccc2c(c1)C(=O)N(c1ccccc1Cl)C2=O	ALDH1A1 block 1.3µM (no result: LMNA splice mod, PNC assembly inh, HPGD block, 12-hLO inh)
COc1ccc(CCCc2nnc(SCC(=O)NN)o2)cc1	ALDH1A1 block 7.9µM (no result: LMNA splice mod, PNC assembly inh, HPGD block, 12-hLO inh)
CC(=O)c1cccc(NC(=O)CSc2nnc3ccc(-c4ccc(C)cc4)nn23)c1	none (no result: ALDH1A1 block, PNC assembly inh, HPGD block, 12-hLO inh)
COc1cccc(-n2nnc3c(=O)n(Cc4ccc(C)cc4)cnc32)c1	HPGD block inconclusive
CC(=O)c1sc(Nc2ccccn2)nc1C	ALDH1A1 block 20µM, LMNA splice mod inconclusive, PNC assembly inh inconclusive
O=C(C1CCC1)N1CCCc2cc(S(=O)(=O)N3CCN(c4ccccc4)CC3)ccc21	none (no result: ALDH1A1 block, PNC assembly inh, HPGD block, 12-hLO inh)
NC(=O)c1cccnc1Oc1ccccc1	none (no result: PNC assembly inh, HPGD block, 12-hLO inh)
COc1ccccc1N=Nc1nc(-c2ccccc2)c(-c2ccccc2)[nH]1	ALDH1A1 block 22µM, LMNA splice mod inconclusive
Cc1ccc2[nH]c(=O)c(CN(Cc3nnnn3Cc3ccccc3)C3CCCC3)cc2c1	ALDH1A1 block 20µM
CCOc1ccc(C(=O)OCc2nnc(-c3cccs3)o2)cc1OC	LMNA splice mod inconclusive, PNC assembly inh inconclusive, HPGD block 25.1µM
NS(=O)(=O)c1ccc(NC(=S)NC(=O)c2ccc3c(c2)OCO3)cc1	ALDH1A1 block inconclusive (no result: PNC assembly inh, HPGD block, 12-hLO inh)
OCCN1CCN(C(=S)c2ccc(Cl)cc2)CC1	ALDH1A1 block 16µM, PNC assembly inh inconclusive, HPGD block 16µM
COc1ccc(N2CCN(C(=O)c3c(C)nn(-c4ccccc4)c3C)CC2)cc1	none
C=CCN1C(=O)S/C(=C/c2ccc(Sc3nc4ccccc4[nH]3)o2)C1=O	ALDH1A1 block 10µM, LMNA splice mod inconclusive
CC(C)C1NC(=S)N(C2CCCCC2)C1=O (configuration not stated)	none
CC(C)CCn1cnc2c(cnn2-c2ccc(F)cc2)c1=O	ALDH1A1 block inconclusive, LMNA splice mod inconclusive, HPGD block 11µM
CCc1ccc(C(=O)c2cnc3ccc(OC)cc3c2N2CCN(CC)CC2)cc1	ALDH1A1 block 18µM, LMNA splice mod inconclusive (no result: PNC assembly inh, HPGD block, 12-hLO inh)
Cc1ccc(NC(=O)Cn2ccn(Cc3ccc(Cl)cc3)c(=O)c2=O)cc1C	none (no result: ALDH1A1 block, PNC assembly inh, HPGD block, 12-hLO inh)
Cc1nc(N2CCN(C(=O)c3ccco3)CC2)c2oc3ccccc3c2n1	ALDH1A1 block 28µM, LMNA splice mod inconclusive
CC1=C(C(=O)Nc2ccccc2)C(c2ccccc2C)n2nc(SCC(=O)c3ccc(C)cc3)nc2N1 (configuration not stated)	none (no result: ALDH1A1 block, PNC assembly inh, HPGD block, 12-hLO inh)
CCN1C(=C(C#N)C#N)C=Cc2ccccc21	ALDH1A1 block inconclusive (no result: PNC assembly inh, HPGD block, 12-hLO inh)
